# Most compounds without a hit are left out; they make up all but 2.3% or so of the library.
# V-ATPase pH: regulators of yeast V-ATPase proton pumping, primary screen, pHLuorin cytosolic pH fluorescence | S. cerevisiae | response, % at 10 µM | actives 0.37% (n = 350,000) | AID 504577, 2011; in the data active = response mostly above about 7.3%, no sharp cut-off; inactive = mostly below about 5.4%; also: actives read high
# KLK7 zymogen act: proKLK7 zymogen activators, primary screen, biochemical, fluorescence intensity; Kallikrein-7 (Homo sapiens), P49862; purified proKLK7, EDANS-DABCYL substrate fluorescence; 100% is mature enzyme control, 0% vehicle; activation, % at 7 µM; actives 0.9% (n = 370,000);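 active = activation above the mean of all tested compounds plus 3 SD, computed per campaign excluding outliers beyond control limits, cut at about 13% in these data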
# Target sequence (P49862 whole entry, looked up): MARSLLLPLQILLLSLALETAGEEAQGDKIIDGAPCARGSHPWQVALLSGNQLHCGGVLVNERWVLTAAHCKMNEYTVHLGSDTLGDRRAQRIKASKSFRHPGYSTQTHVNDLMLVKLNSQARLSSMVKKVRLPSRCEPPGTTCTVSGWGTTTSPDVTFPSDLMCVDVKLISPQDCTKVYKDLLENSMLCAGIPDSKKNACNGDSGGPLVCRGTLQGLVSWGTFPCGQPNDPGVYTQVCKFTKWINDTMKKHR
# ADAM17 inh: ADAM17 inhibitors, primary screen, biochemical, QFRET | inhibition, % at 6.95 µM | actives 0.83% (n = 370,000) | recombinant ADAM17, EDANS/DABCYL FRET peptide cleavage | AID 720648, 2013;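 active = inhibition above the mean of compounds lying between control limits plus 3 SD, set per campaign, cut at about 8.5% in these data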;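 also: 0% = DMSO-only wells as the low control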
# ADAM10 inh: human ADAM10 inhibitors, primary screen, biochemical, QFRET, HTS. Disintegrin and metalloproteinase domain-containing protein 10 (Homo sapiens), O14672. recombinant ADAM10, EDANS/DABCYL FRET peptide cleavage, 3 h. inhibition, % at 7 µM. actives 0.62% (n = 370,000). AID 720582, 2013;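 active = inhibition above a per-campaign cutoff equal to the mean of compounds falling between control-based bounds plus 3 SD, cut at about 20% in these data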;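 also: 0% = DMSO wells while the 100% control is not disclosed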
# ADAM10 confirm: human ADAM10 inhibitors, confirmation, biochemical, QFRET, triplicate; AID 743208, 2013; inhibition, % at 6.95 µM; shares compounds with ADAM10 inh; actives 1% (n = 2,100); ADAM10 QFRET peptide cleavage, EDANS fluorescence;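 active = inhibition above about 20% chosen separately for each screening run, limit read from the data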;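 also: 0% = DMSO wells and 100% = marimastat wells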
# ADAM17 counter: ADAM17 inhibitors, counter-screen for ADAM10 exosite inhibitor project, biochemical, QFRET, high throughput; shares compounds with ADAM10 inh; ADAM17 QFRET peptide cleavage, EDANS fluorescence; inhibition, % at 6.95 µM; actives 0.5% (n = 2,100);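 active = mean triplicate inhibition above the solvent-only control wells' mean plus 3 SD, cut at about 12% in these data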;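 also: 0% = DMSO wells and 100% = marimastat wells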
# ADAM10 counter: ADAM10 inhibitors, counter-screen for ADAM17 exosite inhibitor project, biochemical, FRET, human ADAM10 | shares compounds with ADAM17 inh | actives 47% (n = 2,900) | recombinant ADAM10, EDANS/DABCYL FRET peptide cleavage, 3 h | inhibition, % at 6.95 µM;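 active = mean inhibition over the triplicate runs exceeds the activity threshold set in the earlier primary screen, cut at about 20% in these data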;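 also: 0% = DMSO wells and 100% = marimastat wells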
# ADAM17 confirm: ADAM17 inhibitors, hit retest, confirmation, biochemical, QFRET peptide cleavage. shares compounds with ADAM17 inh. recombinant ADAM17, EDANS/DABCYL QFRET peptide cleavage. inhibition, % at 6.95 µM. actives 65% (n = 2,900). AID 743257, 2014;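 active = mean inhibition across replicates above the hit cutoff set in the primary screen, cut at about 8.5% in these data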;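 also: 0% = DMSO wells and 100% = marimastat wells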
# Active calls of the source: *; / = not tested or not shown.
SMILES,V-ATPase pH,KLK7 zymogen act,ADAM17 inh,ADAM10 inh,ADAM10 confirm,ADAM17 counter,ADAM10 counter,ADAM17 confirm
CCOC(=O)[C@@]12CN(C(=O)OC(C)(C)C)CC=C1N(Cc1ccc(OC)cc1)C(=O)[C@H]2CC(=O)NCCCCc1ccccc1,/,1,8.7*,22*,6,2,19,10*
Cc1[nH]n(-c2cccc3ccccc23)c(=O)c1C=Nc1ccc2[nH]c(=O)[nH]c2c1,4,0,2,1,/,/,/,/
OC(c1cccc(Cl)c1)c1ncc(-c2cccc(C(F)(F)F)c2)[nH]1 (stereo not given),/,0,9.2*,29*,2,1,23*,14*
O=C(O)c1nn(CCOc2cccc(Br)c2)c(=O)c2ccccc12,-3,1,11*,21*,1,0,9,6
CCOC(=O)[C@]12CCCC3=C1N(CCC3)C(=O)[C@@H](CC(=O)N1CCOCC1)C2,/,0,-3,-4,/,/,/,/
CC(=O)n1cc([C@@H]2C=C(C(=O)Nc3ccccc3)O[C@H](OCc3ccc(CO)cc3)C2)c2ccccc21,0,0,8.9*,31*,7,3,13,14*
CC(=O)n1cc([C@H]2C=C(C(=O)NCc3ccccc3)O[C@@H](OCc3ccc(CO)cc3)C2)c2ccccc21,-2,1,4,-2,/,/,/,/
COc1ccc(CNc2nc3ccccc3n2C)c(O)c1,-1,0,-2,14,/,/,/,/
O=C(Nc1ccccc1)OCCOc1ccc(Cl)cc1Cl,-2,1,12*,32*,5,2,28*,15*
Cc1cc(C)cc(NC(=O)NCc2c(-c3ccccc3)noc2C)c1,-1,0,2,8,/,/,/,/
COc1cccc(N(C)C(=O)[C@@H](C)[C@@H](O)c2ccc(Cl)cc2)c1,/,0,-1,3,/,/,/,/
COc1cccc(CNC(=O)[C@H]2CCCN2C(=O)[C@H]2CCCN2C(=O)N2CCCCC2)c1,/,0,-1,0,/,/,/,/
COC(=O)[C@]12C[C@H](CC(=O)NCc3cccc(C(F)(F)F)c3)C(=O)N(Cc3ccco3)C1=C[C@H](C1CCCC1)O[C@@H]2C,/,1,9.0*,21*,7,1,17,8.9*
O=S(=O)(NCC(Nc1ccc(Cl)cc1)c1ccccc1)c1ccccc1 (stereo not given),-2,1,26*,53*,11,3,46*,22*
O=C1NC2=C(C(=O)CCC2)C(c2ccccc2Cl)N1 (stereo not given),4,1,-5,-3,/,/,/,/
Cc1ccc(NC(=S)NNC(=O)CSc2nnc(SCc3cccc4ccccc34)s2)cc1,/,0,9.3*,21*,5,1,26*,11*
